HCV inh: blocks hepatitis C virus; Huh7.5.1 HCVcc-Cre infection, luciferase reporter, 44 h; Potency, µM (highest dose often 41.8 µM), without a hit: top-dose activity change, negative = inhibition, most hits filed as inhibitors; 340,000 compounds, 3.4% hits; AID 651820; also: % is scaled to controls: 0 for no effect and ±100 for the full control effect
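Infectious HCVcc-Cre (~0.5 moi) was added to cells just after compound, with cells seeded 4 h earlier at 1,000 per well. Luciferase activity after 44 h culture reported infection; substrate was incubated 15 min at room temperature before reading.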
Pf growth 96h: P. falciparum growth inhibition at 96 hours; P. falciparum luciferase reporter growth, 96 h; Potency, µM (top dose mostly 28.7 µM), inactives show at the highest dose activity change, negative = inhibition, most hits filed as inhibitors; 320,000 compounds, 6.9% hits; AID 504834; also: % is scaled to controls: 0 for no effect and ±100 for the full control effect
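Plates of compound plus infected erythrocytes (2% hematocrit, 0.05% parasitemia final) incubate 96 hours, 37 C, 5% CO2. Detection reagent added; reduced luminescence from the parasites' luciferase reporter flags inhibition.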
Pf growth 48h: P. falciparum growth inhibition at 48 hours (one generation). P. falciparum luciferase growth in erythrocytes, 48 h. Potency, µM (highest dose often 28.7 µM), inactives show top-dose activity change, negative = inhibition, most hits filed as inhibitors. 310,000 compounds, 5.9% hits. AID 504832; also: % is scaled to controls: 0 for no effect and ±100 for the full control effect
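First compound was added to culture medium, then infected red cells at 0.1% parasitemia and 2% hematocrit (final). After incubation at 37 C under 5% CO2, luciferase detection reagent was dispensed and light output recorded.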
SARS PLpro yeast: SARS-CoV PLP inhibition in yeast. S. cerevisiae expressing SARS-CoV PLpro, growth rescue. Potency, µM (highest dose often 32.9 µM), for the others: at the highest dose activity, positive = growth rescue, usual class: activators. 330,000 compounds, 0.19% hits; calls by dose curve; also: 0% is about no effect; nearly all actives have a fitted effect of over 55% in size
AMA1-RON2 inh: disrupts binding of P. falciparum AMA1 to RON2; AlphaScreen AMA1-biotinylated RON2 peptide binding; Potency, µM (series often up to 58.2 µM), inactives show at the top dose activity change, negative = inhibition, hits mostly inhibitors; 360,000 compounds, 0.2% hits;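 also: 0% = vehicle wells and -100% = peptide control; nearly all actives have a fitted effect of over 45% in size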
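AMA1 (3D7) with his tag at 25 nM final met compounds first, then biotinylated RON2 peptide at 25 nM; detection used donor plus acceptor beads, 10 µg/mL apiece, read by AlphaScreen after 30 min at room temperature.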
NS1 function inh: influenza NS1 inhibition; Potency, µM (top dose mostly 46.1 µM), inactives show at the highest dose activity, positive = more growth; 270,000 compounds, 0.4% hits; AID 2326; calls by dose curve; also: actives are rising curves; nearly all actives have a fitted effect of over 50% in size
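Growth recovery, yeast-based: influenza A NS1 expressed in S. cerevisiae causes slow growth, and suppressors are detected by OD600. The parent strain without NS1 is used as positive control.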
An asterisk follows results filed as active; ? = inconclusive; . = not tested or not shown; [ ] = remark or other dose. An excerpt weighted towards active compounds, which were near 12% of everything screened. Unless noted, calls follow the shape of the dose curve; as a rule, active = well fitted curve in the direction sought with a large enough effect; inconclusive = small, poorly fitted or top-dose-only effect, or another doubt; inactive = no such curve, though single readings can be large; an effect the other way counts as inactive or inconclusive. Potency is read from the fitted curve at half-maximal effect.

SMILES | HCV inh | Pf growth 96h | Pf growth 48h | SARS PLpro yeast | AMA1-RON2 inh | NS1 function inh
CCOc1ccccc1NC(=O)Cn1c(=O)oc2cc(Cl)ccc21 | -19% | 16% | -14% | -2% | -3% | -7%
COC(=O)c1ccc(NC(=O)c2ccc3c(c2)NC(=O)C2CCCN32)cc1 (centres undefined) | -3% | 7.4µM* | 8.3µM* | 4% | . | .
CCCC(=O)Nc1nc(C)c(-c2csc(Nc3cc(OC)ccc3OC)n2)s1 | ? | ? | ? | 3% | 29% | 16%
C=CCN1CC(C(=O)N(CCCN(C)C)C(=O)NCC)CC2c3cccc4[nH]cc(c34)CC21 (centres undefined) | . | 11µM* | 19µM* | . | . | .
Cc1ccc(CNCC(O)(c2ccc(F)cc2)c2ccc(F)cc2)cc1 | -68% | 4.7µM* | ? | 4% | 9% | 1%
C=CCOc1ccc(CN(C)c2ccc(S(=O)(=O)N3CCN(C)CC3)cc2[N+](=O)[O-])cc1 | ? | -28% | ? | 2% | -12%[11.6 µM] | .
Cc1ccc(CS(=O)(=O)CCC(=O)NCCc2ccccc2)cc1 | 5.6µM* | 5% | 19% | -1% | -2% | 4%
c1ccc(-c2nnc3sc(CN4CCc5ccccc54)cn23)cc1 | ? | ? | 10µM* | -62% | ? | -127%
COc1ccc(NC(=O)Cn2ncc(Cl)c(Cl)c2=O)cc1S(=O)(=O)N1CCOCC1 | 8.9µM* | ? | ? | -11% | -6% | 21%
CCCNC(=O)c1sc2c(c1C(=O)Nc1ccccn1)CCCC2 | 10µM* | ? | -22% | 0% | -17% | .
O=S(=O)(c1ccccc1)c1nc(-c2ccccc2)oc1NCc1cccnc1 | -27% | ? | 3% | 1% | -3% | -43%
COc1cc([N+](=O)[O-])ccc1NC(=O)CCS(=O)(=O)c1ccc2c(c1)n(C)c(=O)c(=O)n2C | -10% | ? | 2% | -5% | -9% | -25%
CC(=O)O[C@@H]1[C@H]2[C@@H](C[C@@H](C)[C@@H]3CCC(=O)[C@@]13C)OC(=O)[C@@H]2C | -14% | 55% | 18% | -1% | 13% | 6%
CCCOC(=O)C[N+](C)(C)CCOC1CC2CCC1(C)C2(C)C (centres undefined) | 15% | 1.5µM* | 1.9µM* | 0% | 7% | -1%
CCCNC(=O)N1CCN(c2nc(C(C)C)c3c(c2C#N)CC(C)(C)OC3)CC1 | ? | -3% | . | 3% | 0% | -33%
CN(C)S(=O)(=O)c1cccc(C(=O)NC2CCSc3ccccc32)c1 (centres undefined) | -4% | 12µM* | ? | -1% | -5% | -4%
COc1ccc(CCNCC(O)COc2ccc(OC)cc2C(C)(C)C)cc1 (centres undefined) | ? | 2.3µM* | 2.3µM* | -3% | -24% | -8%
CCOc1ccc(CNC(=O)c2ccc(Sc3ccc(Cl)cc3)c(NC(C)=O)c2)cc1OC | 13µM* | -9% | -9% | -6% | 3% | 10%
COc1cc(OC)cc(C(=O)NCCC(c2ccccc2)c2ccccc2)c1 | 14µM* | ? | ? | 1% | 6% | 3%
CCOc1ccccc1-n1c(N)c(C(N)=O)sc1=S | 3% | 1.7µM* | 28% | 0% | 19% | 20%
Cc1ccc(S(=O)(=O)Nc2ccc(-c3cn4ccc(C)cc4n3)cc2)cc1 | ? | -19% | 1.7µM* | 0% | 5% | 20%
COc1ccc(NCc2nn(CC(=O)c3ccc(Br)cc3)c3[n+]2CCCCC3)cc1 | 2% | ? | 1.9µM* | 0% | ? | .
CCOC(=O)C1=CC[C@H]2c3c(c4ccccc4n3C)C(=O)C1N2C(=O)OC(C)(C)C | 4% | ? | -89% | 4% | -15% | .
O=C(NC1CC1)c1ccc(N2CCCCC2)c([N+](=O)[O-])c1 | 12% | 2.6µM* | 8.3µM* | -6% | 0% | -51%
Cc1ccc(Cl)cc1NC(=O)c1cc2ccccc2cc1O | ? | 0.29µM* | 0.93µM* | -5% | -1% | -1%
SMILES | HCV inh | Pf growth 96h | Pf growth 48h | SARS PLpro yeast | AMA1-RON2 inh | NS1 function inh
Cc1cc(C)nc(SCCS(=O)(=O)Cc2ccc(Cl)cc2)n1 | -25% | 10µM* | 4% | 11% | 2% | 3%
COc1ccc([N+](=O)[O-])c(OC)c1C(=O)NC(=O)Nc1c(F)c(F)c(F)c(F)c1F | 0% | 4.7µM* | . | -1% | -1% | 7%
Cc1nnnn1/C(=C\c1ccccc1)C(=O)OCC(=O)Nc1cccc(S(=O)(=O)N(C)C)c1 | 10µM* | 8% | 15% | 1% | -2% | .
COc1ccc(-c2csc(NC(=O)CCNC(=O)c3ccco3)n2)cc1 | . | . | . | . | 0% | .
c1ccc2c(c1)[nH]c1c(N3CCC4(CC3)OCCO4)ncnc12 | 7.1µM* | ? | . | -16% | -6% | 0%
O=C1NC(c2ccccc2)=C(c2ccc3ccccc3n2)C(c2ccc(F)cc2)N1 (centres undefined) | ? | 4.1µM* | 5.2µM* | -40% | -6% | 5%
N#CC(=Cc1ccccn1)c1nc(-c2ccc(Cl)cc2)cs1 | . | . | . | . | 28% | .
Cc1cc(C)c(OCCCCNCc2ccccc2)c(Cl)c1 | 11µM* | ? | -14% | 1% | -25% | -24%
Cc1nc(NC(=O)COC(=O)c2cccs2)c(Cl)cc1Cl | 16% | 53% | -10% | 3% | -12% | .
COC(=O)c1c(N)[nH]c(C(=O)c2ccccc2)c1-c1ccccc1Br | . | . | . | . | 28% | .
O=C(NCc1nc2ccccc2[nH]1)C1=C[C@H](c2ccc3c(c2)OCO3)C[C@H](OCc2ccc(CO)cc2)O1 | 10% | -23% | -6% | 2% | 35% | 20%
O=C(Nc1cccc(C(=O)N2CCN(c3ccccc3)CC2)c1)c1ccco1 | 1% | -11% | -3% | -4% | -8% | -8%
CCN(CC)S(=O)(=O)c1cc(C)ccc1SC | 10% | ? | 2% | -9% | 10% | 6%
O=C(CCS(=O)(=O)c1ccccc1)Nc1ccc(Cl)cn1 | 0% | 7% | 27% | 2% | 5% | -3%
O=C(NC(=S)NNS(=O)(=O)c1ccccc1)c1ccc([N+](=O)[O-])cc1 | 3% | ? | -9% | -6% | 85% | 2%
COc1ccc(/C=C/c2ccc3ccccc3[n+]2C)cc1OC | 1% | 10% | 1.2µM* | -4% | -15% | -2%
CCOC(=O)C(C)Sc1cc(CS(=O)(=O)c2ccccc2)nc(-c2ccccc2)n1 (centres undefined) | ? | 10µM* | 23% | -7% | 1% | 17%
Cc1ccc(S(=O)(=O)N2CC(=O)N3CCN(CCN)C3C2)cc1 (centres undefined) | 0% | . | . | 2% | 140% | .
Cn1c(SCC(=O)N/N=C/c2ccc([N+](=O)[O-])s2)nnc1-c1ccccc1 | 11µM* | ? | 6.6µM* | -63% | -9% | -70%
Cc1cc(C=O)c(C)n1-c1ccc(N2CCOCC2)c([N+](=O)[O-])c1 | 11% | 5% | -11% | -1% | -7% | .
CC1CCN(C(=O)CSc2nnc(CNC(=O)c3ccc(S(=O)(=O)N(C)C)cc3)o2)CC1 | ? | -3% | -10% | -2% | 3% | -3%
O=C(Nc1cccc(Cl)c1N1CCCCC1)c1ccc(N2CCOCC2)c([N+](=O)[O-])c1 | -7% | 6.6µM* | -16% | -32% | 18% | 9%
CCCCOC(=O)c1ccccc1C(=O)OCCCC | -2% | -10% | -19% | -2% | 28% | .

Screening results: PubChem, National Center for Advancing Translational Sciences (NCATS)
